According to PubChem BioAssay:
For some of these results: Potency and affinity values are given separately. Calls of active or inactive are those of the source. Unless noted, no rule for the calls is given here.

How the values were obtained:
[1] = antimalarial activity against Dd2 strain (AID 2302;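 active = growth inhibition above 50% at the single 2 µM test dose, taken to imply half-maximal potency below 2 µM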;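 also: 0% = DMSO untreated growth and 100% = chloroquine plus artemisinin killed control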); details: P. falciparum Dd2 in RBCs, LDH growth readout, 72 h; at 2 µM; active compounds read high
[2] = HepG2 cytotoxicity, primary screen, cytotoxicity control for P. falciparum antimalarial project, cell-based, ATP luminescence (AID 2303;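 active = inhibition above 50%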;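 also: 0% = DMSO wells and 100% = digitonin-killed cells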); details: HepG2 viability, 24-48 h, at 10 µM, active compounds read high
[3] = target: L-lactate dehydrogenase (Plasmodium falciparum (isolate CDC / Honduras)) (UniProt Q27743); assay: PfLDH activity inhibition – cell lysate, 3D7 strain, counter-screen for P. falciparum growth inhibition project (AID 2304);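 also: 0% = vehicle and 100% = reference inhibitor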; details: P. falciparum 3D7 crude extract, LDH APAD/NBT absorbance; at 2 µM; active compounds read high
Chain of L-lactate dehydrogenase (Plasmodium falciparum (isolate CDC / Honduras)) (Q27743 whole entry, looked up): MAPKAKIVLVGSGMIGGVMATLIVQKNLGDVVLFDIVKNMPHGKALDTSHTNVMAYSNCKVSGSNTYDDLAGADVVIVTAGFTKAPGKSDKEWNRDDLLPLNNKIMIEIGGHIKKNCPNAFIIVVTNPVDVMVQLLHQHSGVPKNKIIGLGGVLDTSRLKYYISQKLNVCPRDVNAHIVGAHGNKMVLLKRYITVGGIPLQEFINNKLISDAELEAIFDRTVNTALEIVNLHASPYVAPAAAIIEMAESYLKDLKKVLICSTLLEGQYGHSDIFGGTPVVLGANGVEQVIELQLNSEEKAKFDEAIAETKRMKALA

[4] = inhibition of 3D7 malaria parasite growth – strain 3D7 (AID 2306);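 also: 0% = DMSO wells and 100% = chloroquine plus artemisinin control wells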; details: P. falciparum 3D7 erythrocytic growth, LDH absorbance, 72 h; at 2 µM; active compounds read high
[5] = target: Calcium-dependent protein kinase 1 (Plasmodium falciparum (isolate 3D7)) (UniProt P62344); assay: PfCDPK1 kinase inhibitors, biochemical, TCAMS library (AID 1159585; cut-off not given, nearly all actives have IC50 up to about 0.98 µM;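 also: inhibitors leave more ATP so luminescence rises with inhibition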); details: recombinant PfCDPK1, Kinase-Glo ATP depletion luminescence
Chain of Calcium-dependent protein kinase 1 (Plasmodium falciparum (isolate 3D7)) (P62344 whole entry, looked up): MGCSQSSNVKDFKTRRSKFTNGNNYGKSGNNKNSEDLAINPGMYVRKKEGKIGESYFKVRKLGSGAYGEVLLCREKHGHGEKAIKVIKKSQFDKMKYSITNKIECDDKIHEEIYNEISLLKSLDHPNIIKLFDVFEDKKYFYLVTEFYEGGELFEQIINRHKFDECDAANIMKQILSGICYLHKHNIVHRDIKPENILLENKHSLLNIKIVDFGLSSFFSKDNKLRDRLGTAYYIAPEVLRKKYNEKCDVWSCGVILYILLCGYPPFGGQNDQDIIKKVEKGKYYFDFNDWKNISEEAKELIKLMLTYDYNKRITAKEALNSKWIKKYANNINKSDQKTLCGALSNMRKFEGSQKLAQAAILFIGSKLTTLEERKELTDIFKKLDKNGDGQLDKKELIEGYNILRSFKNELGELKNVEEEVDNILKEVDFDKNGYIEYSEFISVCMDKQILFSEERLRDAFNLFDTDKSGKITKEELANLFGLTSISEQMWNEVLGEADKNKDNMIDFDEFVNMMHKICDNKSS

[6] = target: Plasmodium falciparum protein kinase 6 (PK6, PF3D7_1337100) (UniProt Q8IDW1); assay: PfPK6 kinase inhibitors, biochemical, TCAMS library (AID 1159586); details: recombinant PfPK6, Kinase-Glo ATP depletion luminescence
Chain of Plasmodium falciparum protein kinase 6 (PK6, PF3D7_1337100) (Q8IDW1 1-305): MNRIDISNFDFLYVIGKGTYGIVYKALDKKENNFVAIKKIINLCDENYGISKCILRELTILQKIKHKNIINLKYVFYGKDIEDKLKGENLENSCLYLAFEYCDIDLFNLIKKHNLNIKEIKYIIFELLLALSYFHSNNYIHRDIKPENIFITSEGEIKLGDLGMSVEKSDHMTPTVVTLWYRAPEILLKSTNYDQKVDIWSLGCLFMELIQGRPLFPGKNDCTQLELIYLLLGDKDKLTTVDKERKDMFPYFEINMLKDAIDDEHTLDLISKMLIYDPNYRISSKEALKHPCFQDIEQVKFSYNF

[7] = target: Protein kinase 7 (PK7), Plasmodium falciparum 3D7 (PF3D7_0213400) (UniProt Q7YTF7); assay: inhibition of Plasmodium PK7 catalytic activity – biochemical, TCAMS antimalarial set, Kinase-Glo luminescence (AID 1159587); details: recombinant PfPK7, Kinase-Glo ATP depletion luminescence
Chain of Protein kinase 7 (PK7), Plasmodium falciparum 3D7 (PF3D7_0213400) (Q7YTF7 1-343): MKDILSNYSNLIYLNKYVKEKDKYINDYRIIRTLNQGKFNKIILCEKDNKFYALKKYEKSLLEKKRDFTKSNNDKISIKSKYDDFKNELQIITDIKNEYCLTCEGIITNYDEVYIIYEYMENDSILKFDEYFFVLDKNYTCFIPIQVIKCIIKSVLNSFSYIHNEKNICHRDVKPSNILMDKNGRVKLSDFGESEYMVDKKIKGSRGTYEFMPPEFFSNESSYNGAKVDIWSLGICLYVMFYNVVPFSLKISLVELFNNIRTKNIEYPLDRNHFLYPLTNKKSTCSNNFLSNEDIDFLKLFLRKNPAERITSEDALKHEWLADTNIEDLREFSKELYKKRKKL

[8] = target: Calcium-dependent protein kinase 4 (Plasmodium falciparum (isolate 3D7)) (UniProt Q8IBS5); assay: PfCDPK4 kinase inhibitors, biochemical, TCAMS library (AID 1159588; cut-off not given, nearly all actives have IC50 up to about 0.91 µM); details: recombinant PfCDPK4, Kinase-Glo ATP depletion luminescence
Chain of Calcium-dependent protein kinase 4 (Plasmodium falciparum (isolate 3D7)) (Q8IBS5 whole entry, looked up): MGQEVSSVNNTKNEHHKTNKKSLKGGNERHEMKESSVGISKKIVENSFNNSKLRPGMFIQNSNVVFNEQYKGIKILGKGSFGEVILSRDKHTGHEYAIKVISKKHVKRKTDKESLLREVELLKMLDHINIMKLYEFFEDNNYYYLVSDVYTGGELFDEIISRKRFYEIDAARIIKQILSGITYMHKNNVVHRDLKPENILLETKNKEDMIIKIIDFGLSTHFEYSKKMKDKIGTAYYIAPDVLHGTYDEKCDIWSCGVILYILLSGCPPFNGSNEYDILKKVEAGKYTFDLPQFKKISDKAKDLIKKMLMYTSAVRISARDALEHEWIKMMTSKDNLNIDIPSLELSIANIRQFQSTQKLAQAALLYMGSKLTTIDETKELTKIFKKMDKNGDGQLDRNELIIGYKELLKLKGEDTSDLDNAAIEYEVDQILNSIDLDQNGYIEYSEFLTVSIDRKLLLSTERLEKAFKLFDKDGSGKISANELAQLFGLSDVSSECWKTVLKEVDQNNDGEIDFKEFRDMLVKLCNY

COc1ccc2nccc(N3CCC(NCCNCc4ccc5c(n4)NC(=O)CO5)C3)c2n1 (stereo not drawn)
inactive: growth inhibition [1] 47% | inhibition [2] 0% | inhibition [3] 3% | outcome [5] | outcome [6] | outcome [7] | outcome [8]
active: growth inhibition [4] 100%

CCN(CCCN1CCCCC1)c1nccc(Nc2ccc(Cl)cc2)n1
inactive: inhibition [2] 19% | inhibition [3] -1% | outcome [5] | outcome [6] | outcome [7] | outcome [8]
active: growth inhibition [1] 63% | growth inhibition [4] 89%

CC(=O)NCCNc1cc(N2CCc3ncnc(Nc4ccc(OCc5c(F)cccc5F)c(Cl)c4)c3C2)ncn1
active: growth inhibition [1] 100% | inhibition [2] 55% | growth inhibition [4] 100%
inactive: inhibition [3] 4% | outcome [5] | outcome [6] | outcome [7] | outcome [8]

COc1cccc(C2CCN(CCN3CCC(NC(=O)c4ccc(-c5ccc(C#N)cc5)cc4)CC3)CC2)c1
active: growth inhibition [4] 98%
inactive: growth inhibition [1] 47% | inhibition [2] 28% | inhibition [3] 6% | outcome [5] | outcome [6] | outcome [7] | outcome [8]

CCC(ON1C(N)=NC(N)=NC1(C)C)c1ccccc1 (stereo not drawn)
active: inhibition [2] 61% | growth inhibition [4] 96%
inactive: growth inhibition [1] -5% | inhibition [3] -4% | outcome [5] | outcome [6] | outcome [7] | outcome [8]

O=[N+]([O-])c1ccc(C(O)CNCCc2ccccc2)cc1OCc1ccccc1 (stereo not drawn)
inactive: inhibition [2] -6% | inhibition [3] -1% | outcome [5] | outcome [6] | outcome [7] | outcome [8]
active: growth inhibition [1] 67% | growth inhibition [4] 94%

O=C(Nc1cccc(-c2csc(NC(=O)c3ccc4ccccc4c3)n2)c1)c1ccc2ccccc2c1
inactive: growth inhibition [1] 35% | inhibition [2] 3% | inhibition [3] -2% | outcome [5] | outcome [6] | outcome [7] | outcome [8]
active: growth inhibition [4] 89%

CN(C)CCOc1ccc2c(c1)CN(C)CC2c1ccccc1 (stereo not drawn)
inactive: growth inhibition [1] -1% | inhibition [2] 15% | inhibition [3] -2% | outcome [5] | outcome [6] | outcome [7] | outcome [8]
active: growth inhibition [4] 91%

O=C(Nc1ccccc1)Nc1cccc(-c2nn3c(OCC4CCCCN4)cccc3c2-c2ccncc2)c1 (stereo not drawn)
active: growth inhibition [1] 82% | growth inhibition [4] 97%
inactive: inhibition [2] 9% | inhibition [3] -7% | outcome [5] | outcome [6] | outcome [7] | outcome [8]

CN1CCN(CCc2ccc3nc(-c4csc(Cc5cc(Cl)ccc5OCc5ccccc5)n4)[nH]c3c2)CC1
active: growth inhibition [1] 97% | growth inhibition [4] 101%
inactive: inhibition [2] 30% | inhibition [3] -1% | outcome [5] | outcome [6] | outcome [7] | outcome [8]

CN1CCN(CC(=O)Nc2cccc(-c3cccc(-c4nc5ccc(C(F)(F)F)cc5[nH]4)c3)c2)CC1
inactive: inhibition [2] 26% | inhibition [3] 4% | outcome [5] | outcome [6] | outcome [7] | outcome [8]
active: growth inhibition [1] 98% | growth inhibition [4] 101%

O=C(CSc1nc(-c2ccccc2Cl)ns1)Nc1cccc(Cl)c1
inactive: inhibition [2] -8% | inhibition [3] -4% | outcome [5] | outcome [6] | outcome [7] | outcome [8]
active: growth inhibition [1] 89% | growth inhibition [4] 96%

CCN(CC)CCN(Cc1ccc(-c2ccc(C(F)(F)F)cc2)cc1)C(=O)Cn1c(CCc2cccc(F)c2F)nc(=O)c2cc(F)ccc21
active: growth inhibition [4] 98%
inactive: growth inhibition [1] 45% | inhibition [2] 15% | inhibition [3] 0% | outcome [5] | outcome [6] | outcome [7] | outcome [8]

OCCN1CCN(Cc2ccc(-c3cccc(-c4nc5ccc(C(F)(F)F)cc5[nH]4)c3)cc2)CC1
active: growth inhibition [1] 83% | growth inhibition [4] 99%
inactive: inhibition [2] 29% | inhibition [3] 0% | outcome [5] | outcome [6] | outcome [7] | outcome [8]

O=C(Cn1c2ccccc2c(=O)c2ccc(Cl)cc21)Nc1ccc(C(F)(F)F)cc1
active: growth inhibition [1] 100% | growth inhibition [4] 99%
inactive: inhibition [2] 30% | inhibition [3] -3% | outcome [5] | outcome [6] | outcome [7] | outcome [8]

O=C(/C=C/c1ccc(Cl)c(Cl)c1)NC1CCC(CN2CCC(c3nc4ccc(O)cc4[nH]3)CC2)CC1 (stereo not drawn)
inactive: inhibition [2] 41% | inhibition [3] -6% | outcome [5] | outcome [6] | outcome [7] | outcome [8]
active: growth inhibition [1] 84% | growth inhibition [4] 101%

COc1ccc(N2CCN(CCCCNC(=O)c3ccc(NC(=O)c4ccc(OC(F)(F)F)cc4)cc3)CC2)c(OC)c1
active: growth inhibition [1] 90% | growth inhibition [4] 101%
inactive: inhibition [2] 36% | inhibition [3] 5% | outcome [5] | outcome [6] | outcome [7] | outcome [8]

Cc1cccc2[nH]c(-c3cccc(-c4ccc(CNCCCN5CCCC5=O)cc4)c3)nc12
inactive: growth inhibition [1] 38% | inhibition [2] 5% | inhibition [3] 2% | outcome [5] | outcome [6] | outcome [7] | outcome [8]
active: growth inhibition [4] 101%

CCCCCCOc1ccc(C(=O)N[C@H]2CCN(CCCCCNC(=O)/C=C/c3ccc(Cl)c(Cl)c3)C2)cc1
active: growth inhibition [4] 99%
inactive: growth inhibition [1] 25% | inhibition [2] 10% | inhibition [3] -5% | outcome [5] | outcome [6] | outcome [7] | outcome [8]

COc1c(C2CCN(CCCCNC(=O)c3ccc(-c4ccc(Cl)cc4)c(O)c3)CC2)ccc2c1CCCC2
inactive: inhibition [3] -5% | outcome [5] | outcome [6] | outcome [7] | outcome [8]
active: growth inhibition [1] 99% | inhibition [2] 91% | growth inhibition [4] 102%

N#Cc1ccc(-c2ccc(C(=O)Nc3ccc4c(c3)CCN(C3CCC3)CC4)nc2)cn1
inactive: growth inhibition [1] 15% | inhibition [2] 24% | inhibition [3] -1% | outcome [5] | outcome [6] | outcome [7] | outcome [8]
active: growth inhibition [4] 85%

Oc1ccc(Nc2nc(N3CCCC3)c3ccccc3n2)cc1
inactive: inhibition [2] 10% | inhibition [3] -6% | outcome [5] | outcome [6] | outcome [7] | outcome [8]
active: growth inhibition [1] 100% | growth inhibition [4] 102%

Cc1cc(Nc2ccc(O)cc2)nc2cc(O)ccc12
active: growth inhibition [4] 100%
inactive: growth inhibition [1] 9% | inhibition [2] 0% | inhibition [3] -2% | outcome [5] | outcome [6] | outcome [7] | outcome [8]

O=C(/C=C/c1ccc(Cl)c(Cl)c1)NCCCCN1CCCN(C(=O)Nc2ccc(Cl)c(Cl)c2)CC1
active: growth inhibition [4] 96%
inactive: growth inhibition [1] 1% | inhibition [2] 22% | inhibition [3] 3% | outcome [5] | outcome [6] | outcome [7] | outcome [8]

CCCCCCCN1CC[C@@H](CCCc2ccnc3ccc(OC)cc23)[C@@H](CCN)C1
active: inhibition [2] 50% | growth inhibition [4] 102%
inactive: growth inhibition [1] 11% | inhibition [3] -5% | outcome [5] | outcome [6] | outcome [7] | outcome [8]

CC(=O)Nc1ccc(CN2CCC(NC(=O)c3ccc(-c4cccc(F)c4)s3)CC2)cc1
active: growth inhibition [4] 96%
inactive: growth inhibition [1] 13% | inhibition [2] 6% | inhibition [3] 0% | outcome [5] | outcome [6] | outcome [7] | outcome [8]

CCn1c(CN2CCC(C)CC2)nc2cc(NC(=O)c3cccs3)ccc21
active: growth inhibition [1] 95% | growth inhibition [4] 91%
inactive: inhibition [2] 40% | inhibition [3] 1% | outcome [5] | outcome [6] | outcome [7] | outcome [8]

CCOc1cc(C)ccc1NC1CCN(CCCCNC(=O)c2ccc(NC(=O)c3ccc(Cl)cc3)cc2)CC1
active: growth inhibition [1] 70% | growth inhibition [4] 101%
inactive: inhibition [2] 17% | inhibition [3] -2% | outcome [5] | outcome [6] | outcome [7] | outcome [8]

O=C(Cc1ccccc1)NC(c1ccc(Cl)cc1)c1ccc2cccnc2c1O (stereo not drawn)
inactive: inhibition [3] -2% | outcome [5] | outcome [6] | outcome [7] | outcome [8]
active: growth inhibition [1] 64% | inhibition [2] 50% | growth inhibition [4] 93%

c1cc(CN2CCC(CCN3CCCCC3)CC2)cc(-c2csc(-c3nc4ccccc4[nH]3)c2)c1
inactive: inhibition [3] -3% | outcome [5] | outcome [6] | outcome [7] | outcome [8]
active: growth inhibition [1] 99% | inhibition [2] 89% | growth inhibition [4] 99%

Cc1ccc2nc(N(CCCn3ccnc3)C(=O)C=Cc3cccs3)sc2c1
inactive: inhibition [2] 22% | inhibition [3] 0% | outcome [5] | outcome [6] | outcome [7] | outcome [8]
active: growth inhibition [1] 57% | growth inhibition [4] 100%

O=C(/C=C/c1ccc(Cl)c(Cl)c1)NCCCCCCN1CCCN(C(=O)Nc2cc(F)cc(F)c2)CC1
active: growth inhibition [4] 99%
inactive: growth inhibition [1] -1% | inhibition [2] 25% | inhibition [3] -6% | outcome [5] | outcome [6] | outcome [7] | outcome [8]

Cc1cc(NCCc2ccccc2)nc(NC(=NCC(=O)OC(C)(C)C)Nc2ccc(C(F)(F)F)cc2)n1
inactive: inhibition [2] 23% | inhibition [3] 2% | outcome [5] | outcome [6] | outcome [7] | outcome [8]
active: growth inhibition [1] 97% | growth inhibition [4] 100%

Cc1c(C2CCN(CCCCNC(=O)c3ccc(-c4ccc(C#N)cc4)cc3)CC2)c2ccccc2n1CCO
inactive: inhibition [2] 28% | inhibition [3] 1% | outcome [5] | outcome [6] | outcome [7] | outcome [8]
active: growth inhibition [1] 99% | growth inhibition [4] 96%

Cc1cccc2[nH]c(-c3cccc(-c4cccc(NC(=O)c5ccc(=O)[nH]n5)c4)c3)nc12
inactive: growth inhibition [1] 32% | inhibition [2] 10% | inhibition [3] -1% | outcome [5] | outcome [6] | outcome [7] | outcome [8]
active: growth inhibition [4] 101%

CC(C)(C)c1ccc(OCCCON2C(N)=NC(N)=NC2(C)C)c(C(C)(C)C)c1
active: growth inhibition [1] 97% | inhibition [2] 64% | growth inhibition [4] 93%
inactive: inhibition [3] 2% | outcome [5] | outcome [6] | outcome [7] | outcome [8]

Cc1cnc(C(=O)Nc2cccc(-c3cccc(-c4nc5ccc(F)cc5[nH]4)c3)c2)cn1
inactive: growth inhibition [1] 24% | inhibition [2] 25% | inhibition [3] -1% | outcome [5] | outcome [6] | outcome [7] | outcome [8]
active: growth inhibition [4] 99%

Nc1nc(N)c2c(ccc3c2ccn3C2C=CCCC2)n1 (stereo not drawn)
inactive: inhibition [3] -2% | outcome [5] | outcome [6] | outcome [7] | outcome [8]
active: growth inhibition [1] 65% | inhibition [2] 68% | growth inhibition [4] 94%

c1ccc(Oc2ccc(Nc3ccnc4ccc(-c5ccccn5)cc34)cc2)cc1
inactive: growth inhibition [1] 10% | inhibition [2] 4% | inhibition [3] -5% | outcome [5] | outcome [6] | outcome [7] | outcome [8]
active: growth inhibition [4] 80%

Cc1cc(N2C(N)=NC(N)=NC2(C)C)ccc1Cl
active: inhibition [2] 66% | growth inhibition [4] 95%
inactive: growth inhibition [1] -2% | inhibition [3] -5% | outcome [5] | outcome [6] | outcome [7] | outcome [8]

COc1ccccc1C1CCN(C2CCC(NC(=O)/C=C/c3cc(C(F)(F)F)cc(C(F)(F)F)c3)CC2)CC1 (stereo not drawn)
active: growth inhibition [4] 92%
inactive: growth inhibition [1] 21% | inhibition [2] 31% | inhibition [3] -4% | outcome [5] | outcome [6] | outcome [7] | outcome [8]
